Source: the supplement of paper PMC12669032

Experiments:
Test in all cases: growth AUC relative to DMSO control (median of replicates) (fraction); higher = more growth (less inhibition), active = hit call of the paper
Details in all cases: 20 µM; 24 h;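 active = AUC reduced over 20% with Padj below 0.05 in at least 2 of 3 replicates; inactive = otherwise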
[1] = system: Coprococcus comes
Procedure, shortened: (§1)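 OD600 was recorded every hour for 24 h in anaerobic monocultures of gut bacteria kept at 37 °C in mGAM, seeded at OD600 0.05 and given 20 µM compound in 1% DMSO. The area under each growth curve was scaled to the plate median of solvent-only wells, or to row and column medians for the industrial chemical plate. Before this step, the minimum OD was set to 0. Reported values are medians of three biological replicates run on separate days.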

[2] = system: Escherichia coli ED1a
Procedure, shortened: as §1

[3] = system: Escherichia coli IAI1
Procedure, shortened: as §1

[4] = system: Eubacterium rectale
Procedure, shortened: as §1

[5] = system: Fusobacterium nucleatum subsp. animalis
Procedure, shortened: as §1

[6] = system: Lactobacillus gasseri
Procedure, shortened: as §1

[7] = system: Lactobacillus paracasei
Procedure, shortened: as §1

[8] = system: Odoribacter splanchnicus
Procedure, shortened: as §1

[9] = system: Parabacteroides distasonis
Procedure, shortened: as §1

[10] = system: Parabacteroides merdae
Procedure, shortened: as §1

Measured: growth AUC

COP(=S)(OC)Oc1nc(Cl)c(Cl)cc1Cl
inactive: [1] 0.978 | [2] 0.986 | [3] 0.997 | [4] 0.913 | [5] 0.94 | [6] 1.07 | [7] 0.989 | [8] 0.942 | [9] 0.937 | [10] 0.951

CS(=O)(=O)c1ccc(C(=O)C2C(=O)CCCC2=O)c(Cl)c1COCC(F)(F)F
inactive: [1] 1.01 | [2] 1.01 | [3] 0.994 | [4] 1.04 | [5] 1.05 | [6] 0.917 | [7] 0.989 | [8] 1.14 | [9] 0.944 | [10] 1.01

CN(C)c1nc(=O)n(C2CCCCC2)c(=O)n1C
inactive: [1] 1.03 | [2] 0.994 | [3] 0.984 | [4] 0.978 | [5] 1.11 | [6] 1.01 | [7] 0.943 | [8] 1.02 | [9] 1.03 | [10] 1.01

CC1(C)C(C=C(Cl)Cl)C1C(=O)OCc1cccc(Oc2ccccc2)c1 (mixture of isomers)
inactive: [1] 0.964 | [2] 1.02 | [3] 0.98 | [4] 0.911 | [5] 0.954 | [6] 0.864 | [7] 1.01 | [8] 0.977 | [9] 1 | [10] 0.951

CCOP(=S)(OCC)Oc1ccc(=O)n(-c2ccccc2)n1
inactive: [1] 0.973 | [2] 0.965 | [3] 0.97 | [4] 0.956 | [5] 0.955 | [6] 0.928 | [7] 1.01 | [8] 0.986 | [9] 0.922 | [10] 0.974

CC1(C)C(/C=C(\Cl)c2ccc(Cl)cc2)C1C(=O)OC(C#N)c1ccc(F)c(Oc2ccccc2)c1 (stereo not given)
inactive: [1] 0.968 | [2] 0.986 | [3] 1.01 | [4] 0.864 | [5] 1.02 | [6] 1.04 | [7] 0.913 | [8] 1.03 | [9] 1 | [10] 1

CC(C)(COCc1cccc(Oc2ccccc2)c1)c1ccc(OC(F)(F)Br)cc1
inactive: [1] 0.961 | [2] 0.999 | [3] 0.995 | [4] 0.903 | [5] 0.939 | [6] 1.01 | [7] 1.05 | [8] 0.988 | [9] 1.01 | [10] 0.979

CC1CCCCC1NC(=O)Nc1ccccc1 (mixture of isomers)
inactive: [1] 0.989 | [2] 0.995 | [3] 0.972 | [4] 0.942 | [5] 0.999 | [6] 1.01 | [7] 0.926 | [8] 1.01 | [9] 0.982 | [10] 0.986

CNC(=O)CSP(=S)(OC)OC
inactive: [1] 1.01 | [2] 0.977 | [3] 0.959 | [4] 1.06 | [5] 0.957 | [6] 0.911 | [7] 0.962 | [8] 0.954 | [9] 0.9 | [10] 0.979

Clc1ccccc1-c1nnc(-c2ccccc2Cl)nn1
inactive: [1] 0.911 | [2] 0.99 | [3] 0.978 | [4] 0.997 | [5] 0.943 | [6] 0.964 | [7] 0.79 | [8] 0.887 | [9] 0.991 | [10] 1.03

CC(C)=CC1C(C(=O)OCc2cccc(Oc3ccccc3)c2)C1(C)C (mixture of isomers)
inactive: [1] 0.992 | [2] 0.975 | [3] 0.974 | [4] 1.06 | [5] 1.11 | [6] 0.767 | [7] 1.02 | [8] 1.03 | [9] 0.924 | [10] 0.956

CCOP(=S)(OCC)SCSCC
inactive: [1] 0.985 | [2] 0.987 | [3] 0.956 | [4] 1.17 | [5] 0.99 | [6] 0.97 | [7] 0.952 | [8] 0.984 | [9] 0.921 | [10] 0.947

COc1ccc(C(c2ccc(OC)cc2)C(Cl)(Cl)Cl)cc1
inactive: [1] 0.978 | [2] 1.04 | [3] 0.967 | [4] 0.882 | [5] 1.06 | [6] 1.13 | [7] 1.02 | [8] 1 | [9] 0.938 | [10] 0.71

CC(Oc1ccc(Oc2ccc(C(F)(F)F)cn2)cc1)C(=O)O (stereo not given)
inactive: [1] 1.01 | [2] 0.995 | [3] 0.996 | [4] 1.12 | [5] 0.915 | [6] 0.839 | [7] 0.969 | [9] 0.72 | [10] 0.993
active: [8] 0.766
